Laboratory results published in the supplement of paper PMC10849652.
About 7,900 targets were measured; listed, in parts, are those with a hit and a random draw of the rest. About 0.6% of all pairs of compound and target were hits. Unmarked numbers belong to inactive results.

What follows are targets tested with Cc1cc(Nc2cc(CN3CCOCC3)c3nc(C)c(Cc4ccc(Cl)cc4F)n3n2)n[nH]1 [gandotinib] (assay: log2 fold change, soluble protein after heating vs DMSO (PISA); higher = thermal stabilisation; K562 cells, 10 uM, 30 min; active = over 0.2 and 3.5 SD of the protein, either way, in both replicates (recomputed)).
Summary of the method: (§1)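 Aliquots of K562 cells (2×10^6 cells/mL) treated with 10 μM compound for 30 min were heated for 3 min over 48°C-58°C. After pooling and extraction in PBS with 0.5% NP-40 at 4°C, soluble protein from a 21,000xg, 90 min spin was quantified by TMTpro 16plex LC-MS/MS with channel sums equalised. Thermal stability is expressed against control samples, from duplicates, as a log2 fold change.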

Sequence of UniProt Q8N4S0 (Q8N4S0 whole entry, looked up): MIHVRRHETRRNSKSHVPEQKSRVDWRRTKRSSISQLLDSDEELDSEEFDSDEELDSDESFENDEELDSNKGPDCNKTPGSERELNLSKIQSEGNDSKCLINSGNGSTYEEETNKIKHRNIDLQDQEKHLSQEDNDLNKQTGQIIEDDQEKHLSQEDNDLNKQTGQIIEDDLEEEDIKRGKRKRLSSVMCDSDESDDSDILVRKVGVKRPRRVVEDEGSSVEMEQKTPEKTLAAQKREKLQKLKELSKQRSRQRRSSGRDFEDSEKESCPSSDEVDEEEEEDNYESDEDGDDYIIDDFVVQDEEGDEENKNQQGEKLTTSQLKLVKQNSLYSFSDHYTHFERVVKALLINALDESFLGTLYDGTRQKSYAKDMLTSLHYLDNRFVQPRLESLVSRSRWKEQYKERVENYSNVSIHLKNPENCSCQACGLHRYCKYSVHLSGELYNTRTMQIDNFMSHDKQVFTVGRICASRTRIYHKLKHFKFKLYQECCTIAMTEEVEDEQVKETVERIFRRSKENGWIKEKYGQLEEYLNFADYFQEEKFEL
Sequence of UniProt O60583 (O60583 whole entry, looked up): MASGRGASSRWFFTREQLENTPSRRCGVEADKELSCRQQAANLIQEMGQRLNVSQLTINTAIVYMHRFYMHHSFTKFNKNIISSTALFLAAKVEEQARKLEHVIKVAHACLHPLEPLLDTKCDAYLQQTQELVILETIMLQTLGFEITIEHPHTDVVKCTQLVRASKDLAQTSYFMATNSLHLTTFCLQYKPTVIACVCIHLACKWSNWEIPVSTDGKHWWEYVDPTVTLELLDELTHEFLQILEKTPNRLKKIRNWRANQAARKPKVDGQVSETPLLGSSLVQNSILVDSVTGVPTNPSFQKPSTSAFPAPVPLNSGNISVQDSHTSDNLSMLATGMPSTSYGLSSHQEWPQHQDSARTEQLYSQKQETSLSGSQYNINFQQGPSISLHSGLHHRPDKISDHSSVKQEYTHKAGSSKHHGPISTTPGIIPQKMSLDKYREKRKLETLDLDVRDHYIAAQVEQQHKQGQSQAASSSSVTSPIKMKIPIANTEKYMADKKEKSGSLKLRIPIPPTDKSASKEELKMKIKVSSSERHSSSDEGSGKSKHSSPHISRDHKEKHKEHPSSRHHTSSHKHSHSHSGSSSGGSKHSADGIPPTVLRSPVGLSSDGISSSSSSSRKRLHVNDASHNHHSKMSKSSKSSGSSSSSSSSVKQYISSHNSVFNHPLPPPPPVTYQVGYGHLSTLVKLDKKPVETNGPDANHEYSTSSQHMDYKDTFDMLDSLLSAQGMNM
Sequence of UniProt Q14677 (Q14677 whole entry, looked up): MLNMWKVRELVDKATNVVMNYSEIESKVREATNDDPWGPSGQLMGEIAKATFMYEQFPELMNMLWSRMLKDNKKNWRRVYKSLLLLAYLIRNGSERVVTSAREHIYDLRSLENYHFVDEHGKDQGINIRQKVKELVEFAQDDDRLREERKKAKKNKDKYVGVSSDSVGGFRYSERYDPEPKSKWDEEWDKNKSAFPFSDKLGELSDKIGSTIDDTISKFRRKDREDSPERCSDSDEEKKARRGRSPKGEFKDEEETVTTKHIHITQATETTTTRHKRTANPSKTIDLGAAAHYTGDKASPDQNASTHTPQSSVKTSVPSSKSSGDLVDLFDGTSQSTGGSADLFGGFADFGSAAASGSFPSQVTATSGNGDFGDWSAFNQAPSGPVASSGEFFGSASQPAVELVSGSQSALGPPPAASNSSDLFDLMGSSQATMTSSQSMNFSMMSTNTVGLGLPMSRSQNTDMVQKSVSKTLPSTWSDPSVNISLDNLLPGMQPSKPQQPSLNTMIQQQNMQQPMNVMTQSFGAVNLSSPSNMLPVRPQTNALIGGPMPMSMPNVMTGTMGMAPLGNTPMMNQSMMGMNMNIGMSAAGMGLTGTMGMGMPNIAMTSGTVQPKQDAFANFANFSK
Sequence of UniProt O95273 (O95273 whole entry, looked up): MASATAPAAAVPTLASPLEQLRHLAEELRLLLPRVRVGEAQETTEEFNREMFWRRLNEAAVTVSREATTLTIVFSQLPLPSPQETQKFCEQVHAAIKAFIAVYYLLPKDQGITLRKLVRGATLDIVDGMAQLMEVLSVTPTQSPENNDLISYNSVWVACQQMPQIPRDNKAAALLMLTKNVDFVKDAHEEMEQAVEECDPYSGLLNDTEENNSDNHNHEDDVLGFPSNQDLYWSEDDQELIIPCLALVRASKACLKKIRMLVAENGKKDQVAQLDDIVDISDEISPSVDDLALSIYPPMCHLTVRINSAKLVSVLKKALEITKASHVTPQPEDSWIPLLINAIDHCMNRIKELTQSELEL
Sequence of UniProt A8MTT3 (A8MTT3 whole entry, looked up): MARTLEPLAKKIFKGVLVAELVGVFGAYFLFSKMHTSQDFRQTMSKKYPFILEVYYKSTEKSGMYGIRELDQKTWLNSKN
Sequence of UniProt Q92828 (Q92828 whole entry, looked up): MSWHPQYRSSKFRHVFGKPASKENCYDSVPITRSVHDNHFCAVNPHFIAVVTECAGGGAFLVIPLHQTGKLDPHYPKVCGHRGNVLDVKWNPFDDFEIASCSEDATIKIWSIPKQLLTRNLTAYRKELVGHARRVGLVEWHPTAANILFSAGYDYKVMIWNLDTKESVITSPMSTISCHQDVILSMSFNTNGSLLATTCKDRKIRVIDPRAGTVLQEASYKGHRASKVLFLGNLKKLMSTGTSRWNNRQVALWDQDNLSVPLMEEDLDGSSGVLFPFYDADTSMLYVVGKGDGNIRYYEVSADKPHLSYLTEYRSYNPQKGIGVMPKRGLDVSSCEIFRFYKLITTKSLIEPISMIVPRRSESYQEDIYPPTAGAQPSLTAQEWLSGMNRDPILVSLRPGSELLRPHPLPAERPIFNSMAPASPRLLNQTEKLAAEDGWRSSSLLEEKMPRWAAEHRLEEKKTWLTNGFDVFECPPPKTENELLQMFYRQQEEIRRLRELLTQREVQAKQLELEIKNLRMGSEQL
Sequence of UniProt O95628 (O95628 whole entry, looked up): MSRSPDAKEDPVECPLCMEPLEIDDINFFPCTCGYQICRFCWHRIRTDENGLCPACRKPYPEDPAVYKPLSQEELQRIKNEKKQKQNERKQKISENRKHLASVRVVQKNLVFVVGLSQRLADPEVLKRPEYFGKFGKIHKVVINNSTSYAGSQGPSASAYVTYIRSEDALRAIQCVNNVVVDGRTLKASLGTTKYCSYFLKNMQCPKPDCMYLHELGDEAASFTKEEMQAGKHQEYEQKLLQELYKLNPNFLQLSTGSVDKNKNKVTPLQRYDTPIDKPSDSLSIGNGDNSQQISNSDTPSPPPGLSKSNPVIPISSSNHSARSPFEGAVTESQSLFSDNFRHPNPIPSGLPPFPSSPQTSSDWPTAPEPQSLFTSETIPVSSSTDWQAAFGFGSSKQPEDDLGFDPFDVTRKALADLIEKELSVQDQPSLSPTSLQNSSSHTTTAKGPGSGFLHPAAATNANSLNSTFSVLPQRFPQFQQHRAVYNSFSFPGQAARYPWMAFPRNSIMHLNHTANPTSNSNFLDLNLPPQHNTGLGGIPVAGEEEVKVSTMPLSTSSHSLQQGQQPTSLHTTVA
Sequence of UniProt Q14194 (Q14194 whole entry, looked up): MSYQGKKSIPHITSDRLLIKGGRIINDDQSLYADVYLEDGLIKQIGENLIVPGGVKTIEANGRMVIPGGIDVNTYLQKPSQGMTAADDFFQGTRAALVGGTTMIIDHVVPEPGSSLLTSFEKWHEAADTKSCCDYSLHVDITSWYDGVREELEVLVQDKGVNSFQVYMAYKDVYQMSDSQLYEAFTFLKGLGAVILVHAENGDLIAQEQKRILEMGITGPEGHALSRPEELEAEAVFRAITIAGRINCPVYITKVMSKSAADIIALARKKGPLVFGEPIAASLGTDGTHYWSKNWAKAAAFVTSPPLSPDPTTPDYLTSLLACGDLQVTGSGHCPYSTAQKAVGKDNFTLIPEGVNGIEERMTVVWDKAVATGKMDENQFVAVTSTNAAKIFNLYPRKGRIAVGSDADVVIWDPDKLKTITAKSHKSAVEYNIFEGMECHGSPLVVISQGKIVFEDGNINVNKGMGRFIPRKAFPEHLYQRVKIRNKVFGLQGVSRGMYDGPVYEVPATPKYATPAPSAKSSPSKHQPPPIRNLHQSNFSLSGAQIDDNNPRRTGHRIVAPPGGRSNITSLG
Sequence of UniProt Q9UBY8 (Q9UBY8 whole entry, looked up): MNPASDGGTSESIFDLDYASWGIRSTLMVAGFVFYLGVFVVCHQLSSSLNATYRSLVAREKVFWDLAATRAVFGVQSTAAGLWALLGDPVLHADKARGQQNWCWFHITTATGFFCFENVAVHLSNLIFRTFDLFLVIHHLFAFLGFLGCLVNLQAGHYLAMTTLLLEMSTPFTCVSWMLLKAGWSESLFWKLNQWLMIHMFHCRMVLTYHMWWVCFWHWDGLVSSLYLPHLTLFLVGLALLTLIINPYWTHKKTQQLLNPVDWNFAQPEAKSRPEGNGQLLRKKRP
Sequence of UniProt P33552 (P33552 whole entry, looked up): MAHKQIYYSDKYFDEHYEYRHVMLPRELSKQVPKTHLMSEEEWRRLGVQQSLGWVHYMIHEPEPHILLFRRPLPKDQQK
Sequence of UniProt Q13286 (Q13286 whole entry, looked up): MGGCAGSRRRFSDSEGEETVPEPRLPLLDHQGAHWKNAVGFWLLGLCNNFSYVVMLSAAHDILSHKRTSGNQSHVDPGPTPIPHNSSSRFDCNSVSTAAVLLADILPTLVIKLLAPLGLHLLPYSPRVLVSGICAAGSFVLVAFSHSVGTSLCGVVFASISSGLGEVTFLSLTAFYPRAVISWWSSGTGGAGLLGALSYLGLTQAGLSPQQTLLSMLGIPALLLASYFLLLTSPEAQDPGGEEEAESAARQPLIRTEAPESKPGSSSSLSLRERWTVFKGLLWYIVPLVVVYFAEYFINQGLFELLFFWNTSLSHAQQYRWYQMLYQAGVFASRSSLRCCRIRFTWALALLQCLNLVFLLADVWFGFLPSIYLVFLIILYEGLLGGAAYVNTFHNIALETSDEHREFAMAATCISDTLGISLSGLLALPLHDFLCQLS
Sequence of UniProt O75956 (O75956 whole entry, looked up): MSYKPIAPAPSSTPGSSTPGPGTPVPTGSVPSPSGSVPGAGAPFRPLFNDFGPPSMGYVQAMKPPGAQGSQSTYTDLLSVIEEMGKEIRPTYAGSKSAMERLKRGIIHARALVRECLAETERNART

| Target | log2 fold change |
| --- | --- |
| CCNDBP1 (UniProt O95273) | -0.066 |
| CORO2A (UniProt Q92828) | 0.061 |
| CRMP1 isoform 2 (UniProt Q14194) | -0.132 |
| CNN1 (UniProt P51911) | -0.673 (active) |
| CEBPZOS (UniProt A8MTT3) | -0.189 |
| COMMD3-BMI1 (UniProt R4GMX3) | -0.011 |
| CEMIP2 (UniProt Q9UHN6) | -0.129 |
| CLN8 (UniProt Q9UBY8) | -0.1 |
| CCND3 (UniProt P30281) | -0.027 |
| CKS2 (UniProt P33552) | -0.272 |
| CCDC187, A0A1W2PQX5 | -0.352 |
| CLCN5 isoform 2 (UniProt P51795) | -0.083 |
| CNOT4 isoform 9 (UniProt O95628) | -0.059 |
| CLPTM1L (UniProt G5E9Z2) | -0.382 |
| CFAP58 (UniProt Q5T655) | -0.011 |
| CASP7 isoform 3 (UniProt P55210) | -0.155 |
| CDC25B isoform 4 (UniProt P30305) | 0.122 |
| CCNT2 (UniProt O60583) | -0.065 |

These targets were tested with Cc1cc(Nc2cc(N3CCN(C)CC3)nc(Sc3ccc(NC(=O)C4CC4)cc3)n2)n[nH]1 [tozasertib] in the same assay as above.
Summary of the method: as §1

| Target | log2 fold change |
| --- | --- |
| CCNDBP1 (UniProt O95273) | 0.1 |
| CORO2A (UniProt Q92828) | -0.028 |
| CLN3 (UniProt Q13286) | -0.006 |
| CRMP1 isoform 2 (UniProt Q14194) | -0.602 |
| CCDC82 (UniProt Q8N4S0) | -0.106 |
| CNN1 (UniProt P51911) | -0.151 |
| CEBPZOS (UniProt A8MTT3) | -0.031 |
| COMMD3-BMI1 (UniProt R4GMX3) | -0.048 |
| CREB3L2 (UniProt Q70SY1) | -0.132 |
| CEMIP2 (UniProt Q9UHN6) | 0 |
| CLN8 (UniProt Q9UBY8) | -0.05 |
| CCND3 (UniProt P30281) | -0.058 |
| CKS2 (UniProt P33552) | -0.094 |
| CLCN5 isoform 2 (UniProt P51795) | 0.122 |
| CNOT4 isoform 9 (UniProt O95628) | -0.028 |
| CLPTM1L (UniProt G5E9Z2) | -0.049 |
| CA1 (UniProt E5RIF9) | -0.153 |
| CLINT1 (UniProt Q14677) | 0.074 |
| C5orf30 (UniProt Q96GV9) | -0.24 |
| CRTC3 (UniProt Q6UUV7) | -0.121 |
| CPNE5 (UniProt Q9HCH3) | 0.374 |
| CCNT2 (UniProt O60583) | -0.291 |

These targets were tested with Cc1cc(SCc2sc(-c3ccc(C(F)(F)F)cc3)nc2C)ccc1OCC(=O)O in the same assay as above.
Summary of the method: as §1

| Target | log2 fold change |
| --- | --- |
| CCNDBP1 (UniProt O95273) | 0.043 |
| CORO2A (UniProt Q92828) | 0.023 |
| CLN3 (UniProt Q13286) | -0.085 |
| CRMP1 isoform 2 (UniProt Q14194) | -0.003 |
| CCDC82 (UniProt Q8N4S0) | -0.119 |
| CEBPZOS (UniProt A8MTT3) | -0.013 |
| CEMIP2 (UniProt Q9UHN6) | -0.136 |
| CLN8 (UniProt Q9UBY8) | -0.09 |
| CCND3 (UniProt P30281) | 0.058 |
| CKS2 (UniProt P33552) | -0.038 |
| CLCN5 isoform 2 (UniProt P51795) | -0.049 |
| CNOT4 isoform 9 (UniProt O95628) | -0.086 |
| CA1 (UniProt E5RIF9) | -0.613 |
| CLINT1 (UniProt Q14677) | -0.155 |
| CASP7 isoform 3 (UniProt P55210) | -0.271 |
| CFAP47 (UniProt Q6ZTR5) | -0.302 |
| CASK (UniProt O14936) | -0.039 |
| CCNT2 (UniProt O60583) | 0.047 |

These targets were tested with Cc1ccc(-n2nc(C(C)(C)C)cc2NC(=O)Nc2ccc(OCCN3CCOCC3)c3ccccc23)cc1 [doramapimod] in the same assay as above.
Summary of the method: as §1

| Target | log2 fold change |
| --- | --- |
| CARD9 (UniProt Q9H257) | 0.135 |
| CLN3 (UniProt Q13286) | -0.047 |
| CLASP2 (UniProt O75122) | 0.132 |
| CCDC82 (UniProt Q8N4S0) | -0.165 |
| CEBPZOS (UniProt A8MTT3) | 0.066 |
| CREB3L2 (UniProt Q70SY1) | 0.128 |
| CEMIP2 (UniProt Q9UHN6) | -0.144 |
| CLCN5 isoform 2 (UniProt P51795) | -0.03 |
| CNOT4 isoform 9 (UniProt O95628) | 0.274 |
| CDK2AP2 (UniProt O75956) | -0.014 |
| CLINT1 (UniProt Q14677) | 0.154 |
| CASK (UniProt O14936) | 0.034 |
| CDC25B isoform 4 (UniProt P30305) | 0.132 |
